Laboratory results published in PubChem BioAssay AID1159580 (chemical genetic matrix, 2015).
Where “and” joins values, the source holds several entries; their conditions need not be identical. Equal entries are not always repeated. The whole screen tested about 5,500 compounds, of which about 2,000 (36%) were called active. Inconclusive results (about 18%) are left out. No stated cut-off is given here; in the data, active means normalized growth mostly below about 0.91 (no sharp cut-off); inconclusive means no clear call, values can overlap the other calls; inactive means mostly above about 0.92. The list shows a part of the results.

Experiment: chemical genetic growth profiling, strain panel (AID 1159580);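 further: tested at 20 µM; growth read once vehicle control cultures reached saturation at 30 °C; 1 = growth at the plate median or of vehicle wells; lower values mean less growth of the strain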
Details: growth OD
[1] = S. cerevisiae deletion strains, locus YAL013W, strain DEP1, hits give low values
[2] = S. cerevisiae deletion strains, locus YNL153C, strain GIM3, hits give low values
[3] = S. cerevisiae deletion strains, locus YNL322C, strain KRE1, hits give low values
[4] = S. cerevisiae deletion strains, locus YPL055C, strain LGE1, hits give low values

Measured: normalized growth

N[C@@H](Cc1cc(I)c(Oc2ccc(O)c(I)c2)c(I)c1)C(=O)O
inactive: [1] 1.02 | S. cerevisiae deletion strains, locus YBR021W, strain FUR4, hits give low values 1.01 | S. cerevisiae deletion strains, locus YBR229C, strain ROT2, hits give low values 0.998 | S. cerevisiae deletion strains, locus YCL029C, strain bik1, hits give low values 1 | S. cerevisiae deletion strains, locus YDL035C, strain GPR1, hits give low values 1.01 | S. cerevisiae deletion strains, locus YDL074C, strain BRE1, hits give low values 1.03 | S. cerevisiae deletion strains, locus YDL101C, strain DUN1, hits give low values 1.02 | S. cerevisiae deletion strains, locus YDL134C, strain PPH21, hits give low values 1.01 | S. cerevisiae deletion strains, locus YDL185W, strain tfp1, hits give low values 1 | S. cerevisiae deletion strains, locus YDL192W, strain arf1, hits give low values 1 | S. cerevisiae deletion strains, locus YDR101C, strain arx1, hits give low values 0.986 | S. cerevisiae deletion strains, locus YDR150W, strain NUM1, hits give low values 1.01 | S. cerevisiae deletion strains, locus YDR162C, strain NBP2, hits give low values 1.02 | S. cerevisiae deletion strains, locus YDR318W, strain mcm21, hits give low values 0.982 | S. cerevisiae deletion strains, locus YDR388W, hits give low values 1 | S. cerevisiae deletion strains, locus YDR502C, strain sam2, hits give low values 0.987 | S. cerevisiae deletion strains, locus YEL061C, strain CIN8, hits give low values 1 | S. cerevisiae deletion strains, locus YER110C, hits give low values 1 | S. cerevisiae deletion strains, locus YER155C, strain BEM2, hits give low values 1.01 | S. cerevisiae deletion strains, locus YER167W, strain BCK2, hits give low values 1 | S. cerevisiae deletion strains, locus YGL078C, strain dbp3, hits give low values 1 | S. cerevisiae deletion strains, locus YGL086W, strain mad1, hits give low values 0.99 | S. cerevisiae deletion strains, locus YGL248W, strain PDE1, hits give low values 1.01 | S. cerevisiae deletion strains, locus YGR078C, strain PAC10, hits give low values 1.01 | S. cerevisiae deletion strains, locus YGR135W, strain pre9, hits give low values 0.991 | S. cerevisiae deletion strains, locus YGR229C, strain SMI1, hits give low values 1.02 | S. cerevisiae deletion strains, locus YGR252W, strain gcn5, hits give low values 0.929 | S. cerevisiae deletion strains, locus YHR030C, strain SLT2, hits give low values 1 and 0.914 | S. cerevisiae deletion strains, locus YHR079C, strain IRE1 (second series), hits give low values 0.99 | S. cerevisiae deletion strains, locus YHR094C, strain hxt1, hits give low values 1.01 | S. cerevisiae deletion strains, locus YHR129C, strain ARP1, hits give low values 0.999 | S. cerevisiae deletion strains, locus YHR200W, strain rpn10, hits give low values 0.994 | S. cerevisiae deletion strains, locus YIL066C, strain RNR3, hits give low values 1.01 | S. cerevisiae deletion strains, locus YIL073C, strain SPO22, hits give low values 1.02 | S. cerevisiae deletion strains, locus YIL125W, strain kgd1, hits give low values 1 | S. cerevisiae deletion strains, locus YIR030C, strain dcg1, hits give low values 1 | S. cerevisiae deletion strains, locus YJL095W, strain BCK1, hits give low values 0.971 and 0.977 | S. cerevisiae deletion strains, locus YJL134W, strain LCB3, hits give low values 1.01 | S. cerevisiae deletion strains, locus YJL168C, strain set2, hits give low values 1 | S. cerevisiae deletion strains, locus YJL187C, strain SWE1 (second series), hits give low values 1 | S. cerevisiae deletion strains, locus YJR043C, strain POL32, hits give low values 1.01 | S. cerevisiae deletion strains, locus YJR066W, strain TOR1, hits give low values 0.864 | S. cerevisiae deletion strains, locus YJR075W, strain HOC1, hits give low values 0.996 | S. cerevisiae deletion strains, locus YKL009W, strain mrt4, hits give low values 0.979 | S. cerevisiae deletion strains, locus YKL068W, hits give low values 1.01 | S. cerevisiae deletion strains, locus YKL085W, strain MDH1 (second series), hits give low values 1.03 | S. cerevisiae deletion strains, locus YKL085W, strain MDH1, hits give low values 1.03 | S. cerevisiae deletion strains, locus YKL190W, strain CNB1, hits give low values 1.01 | S. cerevisiae deletion strains, locus YKR001C, strain vps1, hits give low values 0.967 | S. cerevisiae deletion strains, locus YLR039C, strain RIC1, hits give low values 0.978 | S. cerevisiae deletion strains, locus YLR058C, strain SHM2, hits give low values 1.01 | S. cerevisiae deletion strains, locus YLR102C, strain apc9, hits give low values 0.999 | S. cerevisiae deletion strains, locus YLR113W, strain HOG1, hits give low values 1.03 | S. cerevisiae deletion strains, locus YLR262C, strain YPT6, hits give low values 0.993 | S. cerevisiae deletion strains, locus YLR268W, strain sec22, hits give low values 0.982 | S. cerevisiae deletion strains, locus YLR330W, strain CHS5, hits give low values 1.01 | S. cerevisiae deletion strains, locus YLR342W, strain FKS1 (second series), hits give low values 1.01 | S. cerevisiae deletion strains, locus YLR371W, strain rom2, hits give low values 1 | S. cerevisiae deletion strains, locus YLR418C, strain cdc73, hits give low values 0.951 | S. cerevisiae deletion strains, locus YML016C, strain PPZ1, hits give low values 1.01 | S. cerevisiae deletion strains, locus YML032C, strain rad52, hits give low values 0.981 | S. cerevisiae deletion strains, locus YML124C, strain tub3, hits give low values 1.01 | S. cerevisiae deletion strains, locus YMR078C, strain ctf18, hits give low values 1.01 | S. cerevisiae deletion strains, locus YMR223W, strain ubp8, hits give low values 0.984 | S. cerevisiae deletion strains, locus YMR263W, strain SAP30, hits give low values 1 | S. cerevisiae deletion strains, locus YMR307W, strain GAS1, hits give low values 1.06 | S. cerevisiae deletion strains, locus YNL067W, strain RPL9B, hits give low values 1.02 | S. cerevisiae deletion strains, locus YNL128W, strain TEP1, hits give low values 1.02 | [2] 1.01 | S. cerevisiae deletion strains, locus YNL233W, strain BNI4, hits give low values 1 | S. cerevisiae deletion strains, locus YNL250W, strain rad50, hits give low values 1.01 | S. cerevisiae deletion strains, locus YNL271C, strain bni1, hits give low values 0.995 | S. cerevisiae deletion strains, locus YNL298W, strain CLA4, hits give low values 1 | S. cerevisiae deletion strains, locus YNL307C, strain MCK1, hits give low values 0.939 | [3] 1.02 | S. cerevisiae deletion strains, locus YNR052C, strain pop2, hits give low values 0.996 | S. cerevisiae deletion strains, locus YOL006C, strain TOP1, hits give low values 0.992 | S. cerevisiae deletion strains, locus YOL012C, strain htz1 1.15 | S. cerevisiae deletion strains, locus YOL147C, strain pex11, hits give low values 0.996 | S. cerevisiae deletion strains, locus YOR061W, strain CKA2, hits give low values 1.01 | S. cerevisiae deletion strains, locus YOR069W, strain VPS5, hits give low values 1 | S. cerevisiae deletion strains, locus YOR136W, strain idh2, hits give low values 1 | S. cerevisiae deletion strains, locus YOR144C, strain elg1, hits give low values 1 | S. cerevisiae deletion strains, locus YOR184W, strain ser1, hits give low values 0.963 | S. cerevisiae deletion strains, locus YOR231W, strain MKK1, hits give low values 1.01 | S. cerevisiae deletion strains, locus YOR316C, strain cot1, hits give low values 0.998 | [4] 1.05 | S. cerevisiae deletion strains, locus YPL241C, strain CIN2, hits give low values 1.01 | S. cerevisiae deletion strains, locus YPL256C, strain CLN2, hits give low values 0.964 | S. cerevisiae deletion strains, locus YPR119W, strain clb2, hits give low values 1.01 | S. cerevisiae deletion strains, locus YPR141C, strain kar3, hits give low values 1.01 | S. cerevisiae deletion strains, locus YPR163C, strain tif3, hits give low values 1.01 | S. cerevisiae deletion strains, locus YPR167C, strain met16, hits give low values 1 | S. cerevisiae deletion strains, strain wtn01, hits give low values 0.984 | S. cerevisiae strains, strain wild type, hits give low values 1.01
active: S. cerevisiae deletion strains, locus YHR079C, strain IRE1, hits give low values 0.846

N[C@@H](Cc1ccc(F)cc1)C(=O)O
inactive: [1] 1.01 | S. cerevisiae deletion strains, locus YAL040C, strain CLN3, hits give low values 0.992 | S. cerevisiae deletion strains, locus YCL061C, strain MRC1 (second series), hits give low values 0.995 | S. cerevisiae deletion strains, locus YDR363W, strain ESC2, hits give low values 1.01 | S. cerevisiae deletion strains, locus YER002W, strain NOP16, hits give low values 0.99 | [2] 0.995 | S. cerevisiae deletion strains, locus YNL175C, strain NOP13, hits give low values 0.978 | S. cerevisiae deletion strains, locus YNL197C, strain WHI3, hits give low values 0.995 | S. cerevisiae deletion strains, locus YNL224C, strain SQS1, hits give low values 0.967 | [3] 1 | S. cerevisiae deletion strains, locus YOR083W, strain WHI5 (second series), hits give low values 0.988 | [4] 0.99
